“And” between values parts separate entries of the source, which are not always exact repeats. Equal entries are not always repeated. In all, about 5,500 compounds went through this assay and about 2,000 (36%) were called active. Not shown: some 18% with an inconclusive outcome. Rule as the data show it: active = normalized growth mostly below about 0.91 (no sharp cut-off); inconclusive = no clear call, values can overlap the other calls; inactive = mostly above about 0.92. The list shows a part of the results.
Experiment: chemical genetic growth profiling, strain panel (AID 1159580);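 also: tested at 20 µM; growth read once vehicle control cultures reached saturation at 30 °C; 1 = growth at the plate median or of vehicle wells; lower values mean less growth of the strain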
Details: S. cerevisiae deletion strains, growth OD

Measured: normalized growth

CCn1cc(C(=O)O)c(=O)c2cnc(N3CCNCC3)nc21
inactive: locus YAL021C, strain ccr4, stronger effect = lower value 1.02 | locus YAL026C, strain drs2, stronger effect = lower value 1.03 | locus YAL030W, strain snc1, stronger effect = lower value 1.03 | locus YBL061C, strain skt5, stronger effect = lower value 1.04 | locus YBR009C, strain hhf1, stronger effect = lower value 1.02 | locus YBR021W, strain FUR4, stronger effect = lower value 0.997 | locus YBR023C, strain chs3, stronger effect = lower value 1.03 | locus YBR171W, strain sec66, stronger effect = lower value 1.04 | locus YBR229C, strain ROT2, stronger effect = lower value 0.98 | locus YBR231C, strain swc5, stronger effect = lower value 0.998 | locus YBR279W, strain paf1, stronger effect = lower value 1.01 | locus YCL011C, strain gbp2, stronger effect = lower value 1.04 | locus YCL016C, strain dcc1, stronger effect = lower value 1.01 | locus YCL029C, strain bik1, stronger effect = lower value 0.987 | locus YCL069W, strain vba3, stronger effect = lower value 1.02 | locus YCR088W, strain abp1, stronger effect = lower value 1.02 | locus YDL005C, strain med2, stronger effect = lower value 1 | locus YDL035C, strain GPR1, stronger effect = lower value 1.01 | locus YDL040C, strain nat1, stronger effect = lower value 1 | locus YDL074C, strain BRE1, stronger effect = lower value 1.06 | locus YDL101C, strain DUN1, stronger effect = lower value 0.994 | locus YDL134C, strain PPH21, stronger effect = lower value 0.986 | locus YDL185W, strain tfp1, stronger effect = lower value 0.985 | locus YDL192W, strain arf1, stronger effect = lower value 0.985 | locus YDR001C, strain nth1, stronger effect = lower value 1.01 | locus YDR069C, strain doa4, stronger effect = lower value 1.02 | locus YDR101C, strain arx1, stronger effect = lower value 1.01 | locus YDR137W, strain rgp1, stronger effect = lower value 1 | locus YDR159W, strain sac3, stronger effect = lower value 0.945 | locus YDR162C, strain NBP2, stronger effect = lower value 0.992 | locus YDR195W, strain ref2 0.975 | locus YDR297W, strain sur2, stronger effect = lower value 1 | locus YDR318W, strain mcm21, stronger effect = lower value 1.01 | locus YDR334W, strain swr1, stronger effect = lower value 1.02 | locus YDR335W, strain msn5, stronger effect = lower value 1.01 | locus YDR388W, stronger effect = lower value 0.993 | locus YDR392W, strain spt3, stronger effect = lower value 0.959 | locus YDR502C, strain sam2, stronger effect = lower value 1 | locus YEL003W, strain gim4, stronger effect = lower value 1.02 | locus YEL037C, strain rad23, stronger effect = lower value 1.01 | locus YEL061C, strain CIN8 (second series), stronger effect = lower value 1 | locus YEL061C, strain CIN8, stronger effect = lower value 0.995 | locus YER015W, strain faa2, stronger effect = lower value 1.02 | locus YER016W, strain bim1, stronger effect = lower value 1.02 | locus YER110C, stronger effect = lower value 0.987 | locus YER111C, strain swi4, stronger effect = lower value 1.02 | locus YER155C, strain BEM2 (second series), stronger effect = lower value 0.981 | locus YER155C, strain BEM2, stronger effect = lower value 0.983 | locus YER167W, strain BCK2, stronger effect = lower value 0.987 | locus YFR010W, strain ubp6, stronger effect = lower value 1 | locus YGL078C, strain dbp3, stronger effect = lower value 1 | locus YGL086W, strain mad1, stronger effect = lower value 1.01 | locus YGL167C, strain pmr1, stronger effect = lower value 1.01 | locus YGL173C, strain kem1, stronger effect = lower value 1 | locus YGL227W, strain vid30, stronger effect = lower value 1.01 | locus YGL240W, strain doc1, stronger effect = lower value 0.988 | locus YGL248W, strain PDE1, stronger effect = lower value 1 | locus YGL253W, strain hxk2, stronger effect = lower value 1.04 | locus YGR078C, strain PAC10, stronger effect = lower value 1.05 | locus YGR135W, strain pre9, stronger effect = lower value 0.963 | locus YGR252W, strain gcn5, stronger effect = lower value 1 | locus YHR013C, strain ard1, stronger effect = lower value 1.04 | locus YHR027C, strain rpn1, stronger effect = lower value 1.01 | locus YHR030C, strain SLT2, stronger effect = lower value 0.983 and 1.06 | locus YHR079C, strain IRE1 (second series), stronger effect = lower value 0.992 | locus YHR079C, strain IRE1, stronger effect = lower value 1.03 | locus YHR094C, strain hxt1, stronger effect = lower value 0.984 | locus YHR129C, strain ARP1, stronger effect = lower value 0.986 | locus YHR142W, strain chs7, stronger effect = lower value 1.04 | locus YHR200W, strain rpn10, stronger effect = lower value 0.988 | locus YIL066C, strain RNR3, stronger effect = lower value 1.01 | locus YIL073C, strain SPO22, stronger effect = lower value 0.961 | locus YIL125W, strain kgd1, stronger effect = lower value 0.993 | locus YIR030C, strain dcg1, stronger effect = lower value 0.986 | locus YJL092W, strain hpr5, stronger effect = lower value 1.02 | locus YJL095W, strain BCK1 (second series), stronger effect = lower value 1 | locus YJL095W, strain BCK1, stronger effect = lower value 1.03 and 1.04 | locus YJL115W, strain asf1, stronger effect = lower value 1 | locus YJL129C, strain trk1, stronger effect = lower value 1.04 | locus YJL134W, strain LCB3, stronger effect = lower value 0.983 | locus YJL154C, strain vps35, stronger effect = lower value 1.03 | locus YJL164C, strain tpk1, stronger effect = lower value 1.05 | locus YJL166W, strain qcr8, stronger effect = lower value 1.02 | locus YJL168C, strain set2, stronger effect = lower value 0.99 | locus YJL187C, strain SWE1 (second series), stronger effect = lower value 1.02 | locus YJL187C, strain SWE1, stronger effect = lower value 1.02 | locus YJR043C, strain POL32, stronger effect = lower value 1 | locus YJR066W, strain TOR1, stronger effect = lower value 1

— PubChem BioAssay AID1159580 (chemical genetic matrix, 2015)
